Inconclusive results are not listed. Calls of active or inactive are those of the source. The calls were made as follows, unless noted: active = hit-call score of the fitted dose curve at least 0.9, where 1 is the maximum; inactive = score below 0.9.
Tests used:
[1] = test system: Sodium/Iodide Symporter (NIS), SLC5A5 (gene 6528); test: CPHEA_Stoker_NIS_Inhibition_RAIU: CPHEA's Radioactive Iodide Uptake (RAIU) Assay for Sodium/Iodide Symporter (NIS) Inhibition, Stoker and Laws Labs (AID 2283841; active = hit-call score of the fitted dose curve at least 0.9, where 1 is the maximum)
Procedure, shortened: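 Test chemicals, six concentrations from 0.001 to 100uM in 0.5% DMSO, were co-incubated with carrier-free 125I (final 329pM) on hNIS-HEK293T-EPA monolayers in pH 7.4 HEPES-buffered HBSS. Plates stood 2 hours at room temperature, then were washed cold and counted.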

[2] = CPHEA_Stoker_NIS_Cytotoxicity: Cytotoxicity Assessment for CPHEA's Radioactive Iodide Uptake (RAIU) Assay for Sodium/Iodide Symporter (NIS) Inhibition, Stoker and Laws Labs (AID 2283897; active = hit-call score of the fitted dose curve at least 0.9, where 1 is the maximum;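 as to AC50: active means loss of ATP signal versus DMSO meaning cytotoxicity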)
Procedure, shortened: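 Viability in hNIS-HEK293T-EPA cells is scored as a drop in luciferase-detected ATP following 2-hour room-temperature exposure (0.001–100uM; triplicate wells, three cell passages), with DMSO as negative control.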

[3] = CEETOX_H295R_OHPREG_noMTC: CeeTox H295R High-throughput Steroidogenesis Assay for OH-Pregnenolone (OHPREG), maximum tolerated concentration (MTC) filtered results only (AID 2283912); settings: actives raise or lower the signal
Procedure, shortened: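 Medium 17alpha-hydroxypregnenolone quantified by reverse-phase HPLC-MS/MS after 48 h chemical exposure of forskolin-prestimulated (10 uM, 48 h) H295R, 0.1% DMSO final. Fitting bidirectional relative to DMSO; no maximum-tolerated-concentration filtering applied.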

[4] = CEETOX_H295R_OHPROG_noMTC: CeeTox H295R High-throughput Steroidogenesis Assay for OH-Progesterone (OHPROG), maximum tolerated concentration (MTC) filtered results only (AID 2283914); settings: actives raise or lower the signal
Procedure, shortened: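 After 48 h forskolin (10 uM) prestimulation, H295R adrenal cells received test chemical in 0.1% DMSO for 48 h. Medium 17alpha-hydroxyprogesterone was MTBE-extracted and measured by HPLC-MS/MS; gain or loss relative to DMSO, no MTT-based MTC filtering.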

[5] = CEETOX_H295R_PROG_noMTC: CeeTox H295R High-throughput Steroidogenesis Assay for Progesterone (PROG), maximum tolerated concentration (MTC) filtered results only (AID 2283920); settings: actives raise or lower the signal
Procedure, shortened: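 Progesterone secreted into medium was measured by HPLC-MS/MS after MTBE extraction, following 48 h chemical exposure (0.1% DMSO) of forskolin-prestimulated (10 uM, 48 h) H295R adrenal cells. Gain or loss fitted against DMSO; no MTC filtering.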

[6] = CEETOX_H295R_11DCORT_noMTC: CeeTox H295R High-throughput Steroidogenesis Assay for 11-Deoxycortisol (11DCORT), maximum tolerated concentration (MTC) filtered results only (AID 2283911); settings: actives raise or lower the signal
Procedure, shortened: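 HPLC-MS/MS read-out of 11-deoxycortisol after MTBE extraction of H295R medium. Cells: forskolin 10 uM pre-stimulation 48 h, chemical 48 h, 0.1% DMSO final. Bidirectional fit vs DMSO baseline; no MTC filtering.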

[7] = CEETOX_H295R_ANDR_noMTC: CeeTox H295R High-throughput Steroidogenesis Assay for Androstenedione (ANDR), maximum tolerated concentration (MTC) filtered results only (AID 2283915); settings: actives raise or lower the signal
Procedure, shortened: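 Androstenedione secreted into medium was measured by LC-MS/MS after MTBE extraction. Human adrenal H295R cells received 10 uM forskolin for 48 h before 48 h chemical exposure (0.1% DMSO). Gain or loss fitted against DMSO, including concentrations above the MTT-derived MTC.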

[8] = CEETOX_H295R_CORTISOL_noMTC: CeeTox H295R High-throughput Steroidogenesis Assay for Cortisol, maximum tolerated concentration (MTC) filtered results only (AID 2283916); settings: actives raise or lower the signal
Procedure, shortened: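 Cortisol secretion measured by LC-MS/MS after 48 h chemical treatment (final 0.1% DMSO) of forskolin-primed (10 uM, 48 h) H295R cells; gain or loss fitted relative to DMSO, without maximum-tolerated-concentration filtering.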

[9] = CEETOX_H295R_CORTIC_noMTC: CeeTox H295R High-throughput Steroidogenesis Assay for Corticosterone (CORTIC), maximum tolerated concentration (MTC) filtered results only (AID 2283917); settings: actives raise or lower the signal
Procedure, shortened: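 Human adrenal H295R cells were prestimulated 48 h with 10 uM forskolin, then exposed 48 h to chemical in 0.1% DMSO. Medium corticosterone was MTBE-extracted and quantified by HPLC-MS/MS; bidirectional fits versus DMSO, concentrations not MTC-filtered.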

[10] = CEETOX_H295R_DOC_noMTC: CeeTox H295R High-throughput Steroidogenesis Assay for DOC, maximum tolerated concentration (MTC) filtered results only (AID 2283918); settings: actives raise or lower the signal
Procedure, shortened: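 11-Deoxycorticosterone secreted by human adrenal H295R cells quantified by HPLC-MS/MS after 48 h chemical exposure (0.1% DMSO), following 48 h 10 uM forskolin prestimulation. Concentrations not filtered by MTT-derived MTC; bidirectional fitting.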

[11] = CEETOX_H295R_TESTO_noMTC: CeeTox H295R High-throughput Steroidogenesis Assay for Testosterone (TESTO), maximum tolerated concentration (MTC) filtered results only (AID 2283924); settings: actives raise or lower the signal
Procedure, shortened: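 Medium testosterone, measured by HPLC-MS/MS after liquid-liquid extraction, was fitted in both directions relative to DMSO without MTC filtering. Adrenal H295R cells received 48 h chemical exposure (0.1% DMSO final) after 48 h forskolin (10 uM) prestimulation; viability by MTT.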

[12] = biological target: Thyroid hormone receptor alpha (Rattus norvegicus) + Thyroid hormone receptor beta (Rattus norvegicus) (UniProt P18113+P63059); test: TOX21_TR_LUC_GH3_Agonist_Followup: Tox21 GH3 Thyroid Hormone Receptor Agonism Luciferase Follow-Up Assay (AID 2283939; active = hit-call score of the fitted dose curve at least 0.9, where 1 is the maximum)
Sequence of Thyroid hormone receptor alpha (Rattus norvegicus) + Thyroid hormone receptor beta (Rattus norvegicus) (P63059 whole entry, looked up): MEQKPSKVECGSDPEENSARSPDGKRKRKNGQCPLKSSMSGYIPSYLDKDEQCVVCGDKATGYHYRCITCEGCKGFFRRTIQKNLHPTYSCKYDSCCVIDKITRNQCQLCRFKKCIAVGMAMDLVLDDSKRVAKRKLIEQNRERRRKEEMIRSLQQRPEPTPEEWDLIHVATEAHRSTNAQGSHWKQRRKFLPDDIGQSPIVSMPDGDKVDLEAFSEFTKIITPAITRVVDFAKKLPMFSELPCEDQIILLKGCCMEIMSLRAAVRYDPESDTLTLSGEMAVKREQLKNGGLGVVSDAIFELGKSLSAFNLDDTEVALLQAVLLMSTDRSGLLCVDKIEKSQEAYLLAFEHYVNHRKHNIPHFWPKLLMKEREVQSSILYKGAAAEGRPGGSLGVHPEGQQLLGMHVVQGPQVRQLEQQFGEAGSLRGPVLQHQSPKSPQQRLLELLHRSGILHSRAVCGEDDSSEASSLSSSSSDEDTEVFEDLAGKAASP
Sequence of Thyroid hormone receptor alpha (Rattus norvegicus) + Thyroid hormone receptor beta (Rattus norvegicus) (P18113 whole entry, looked up): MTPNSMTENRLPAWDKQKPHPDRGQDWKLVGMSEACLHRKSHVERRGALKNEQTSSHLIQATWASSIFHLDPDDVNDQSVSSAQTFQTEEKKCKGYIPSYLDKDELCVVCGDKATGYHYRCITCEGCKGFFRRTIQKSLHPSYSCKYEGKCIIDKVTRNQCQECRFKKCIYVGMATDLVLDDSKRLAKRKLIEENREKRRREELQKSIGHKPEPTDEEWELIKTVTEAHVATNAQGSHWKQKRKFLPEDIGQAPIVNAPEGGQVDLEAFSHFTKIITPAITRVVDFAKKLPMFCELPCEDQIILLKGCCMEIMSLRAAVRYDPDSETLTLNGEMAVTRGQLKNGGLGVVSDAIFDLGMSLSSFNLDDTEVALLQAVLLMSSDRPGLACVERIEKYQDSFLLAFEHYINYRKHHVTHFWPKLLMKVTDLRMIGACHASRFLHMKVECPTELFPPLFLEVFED
Procedure, shortened: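 Agonist-mode confirmatory run: 15 concentrations (5 nM to 92 uM final) on GH3 rat pituitary cells, 24 h at 37C/5% CO2, T3 as positive control. Luminescence read with ONE-Glo after 30 min.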

THRA (gene 7067) = THRA (gene 7067) (UniProt P10827); test: TOX21_TRA_COA_Agonist_Followup_ratio: Tox21 Thyroid Hormone Receptor alpha Agonism through Coactivator Recruitment Follow-Up Assay, Ratio (AID 2283948)
Sequence of THRA (gene 7067) (P10827 whole entry, looked up, the tested form may be a part): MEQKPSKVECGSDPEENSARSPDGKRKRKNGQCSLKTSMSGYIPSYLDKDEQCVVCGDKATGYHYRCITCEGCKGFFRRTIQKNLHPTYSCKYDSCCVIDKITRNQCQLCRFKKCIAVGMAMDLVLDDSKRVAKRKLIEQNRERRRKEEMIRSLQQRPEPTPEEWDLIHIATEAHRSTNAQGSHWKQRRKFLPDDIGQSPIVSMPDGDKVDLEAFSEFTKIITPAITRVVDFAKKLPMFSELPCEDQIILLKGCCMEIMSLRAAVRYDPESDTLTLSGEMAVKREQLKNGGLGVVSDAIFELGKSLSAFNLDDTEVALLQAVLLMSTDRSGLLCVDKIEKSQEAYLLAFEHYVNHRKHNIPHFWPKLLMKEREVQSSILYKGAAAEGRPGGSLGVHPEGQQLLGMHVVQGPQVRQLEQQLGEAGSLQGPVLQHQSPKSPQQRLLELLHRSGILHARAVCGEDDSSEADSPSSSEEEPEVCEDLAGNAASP
Procedure, shortened: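 Read-out is the 520/495 nm emission ratio (ex 340 nm), scaled between DMSO-only wells as 0% and T3 wells as 100%. It reflects fluorescein-SRC-2 peptide recruitment to GST-TRα LBD detected via terbium anti-GST antibody.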

## O=C(OC[C@H]1O[C@@H](OC(=O)c2cc(O)c(O)c(OC(=O)c3cc(O)c(O)c(O)c3)c2)[C@H](OC(=O)c2cc(O)c(O)c(OC(=O)c3cc(O)c(O)c(O)c3)c2)[C@@H](OC(=O)c2cc(O)c(O)c(OC(=O)c3cc(O)c(O)c(O)c3)c2)[C@@H]1OC(=O)c1cc(O)c(O)c(OC(=O)c2cc(O)c(O)c(O)c2)c1)c1cc(O)c(O)c(OC(=O)c2cc(O)c(O)c(O)c2)c1
[1]
  outcome: inactive
[2]
  outcome: inactive

## Clc1nc(Cl)c(Cl)c(Cl)c1Cl
[1]
  outcome: inactive
[2]
  outcome: inactive

## O=c1[nH]c2ccc(S(=O)CCN3CCC(Cc4ccc(F)cc4)CC3)cc2o1 (centres undefined)
[1]
  outcome: inactive
[2]
  outcome: inactive

## O=C(NS(=O)(=O)/C=C/c1ccccc1)c1ccc(F)cc1Cl
[3]
  AC50: 7.49 µM (active)
[4]
  AC50: 5.24 µM (active)
[5]
  outcome: inactive

## O=C(O)c1cccc(N(Cc2cccnc2)c2ccc(OC(F)F)c(OC(F)F)c2)c1
[2]
  outcome: inactive

## CCCCCCc1ccc(O)cc1O
[2]
  outcome: inactive

## CC(C)=CCC/C(C)=C\CO
[6]
  outcome: inactive
[3]
  outcome: inactive
[4]
  outcome: inactive
[7]
  outcome: inactive
[8]
  AC50: 61.5 µM (active)
[9]
  AC50: 57.7 µM (active)
[10]
  outcome: inactive
[5]
  outcome: inactive
[11]
  outcome: inactive
[12]
  outcome: inactive
THRA (gene 7067)
  outcome: inactive

## CCOC(=O)c1ccc(C2CCC(NC[C@H](O)COc3ccc(O)c(NS(C)(=O)=O)c3)CC2)cc1 (some centres undefined)
[2]
  outcome: inactive

## Cn1c(=O)cc(Oc2ccc(F)cc2F)c2cnc(NCC(C)(C)O)nc21
[2]
  outcome: inactive

## COc1ccc(/C=C/S(=O)(=O)NC(=O)c2ccc(C)cc2Cl)cc1
[2]
  outcome: inactive

## CCCCC(CC)COC(=O)c1ccc(C(=O)OCC(CC)CCCC)cc1 (centres undefined)
[3]
  outcome: inactive
[4]
  outcome: inactive
[7]
  outcome: inactive
[5]
  outcome: inactive
[11]
  outcome: inactive

## COc1cccc(-c2ccc(/C=C\CN3CCCCCC3)cc2Cl)c1
[1]
  outcome: inactive
[2]
  outcome: inactive

## Fc1ccccc1[C@@H](F)COC1CCC(Nc2ncnc3[nH]ncc23)CC1 (some centres undefined)
[1]
  AC50: 89.1 µM (active)
[2]
  AC50: 9.92 µM (active)
